Drawing on PubChem BioAssay (NCI), this text covers growth inhibition for nine compounds.

The nature of experiment [1]: NCI Yeast Anticancer Drug Screen. Data for the rad50 strain (AID 155).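 Also: 0% = growth of vehicle-only cultures of the same strain.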 As to conditions: S. cerevisiae rad50 strain growth inhibition, hits give high values. In short, it runs like this:
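Compounds were tested on a yeast strain with an engineered DNA damage repair alteration; the reported value is growth inhibition normalised to vehicle treatment.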

A short description of experiment [2]: NCI Yeast Anticancer Drug Screen. Data for the mec2-1 strain (AID 157). Particulars: S. cerevisiae mec2-1 strain, hits give high values. Put shortly:
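Test agents were screened against the mec2-1 yeast strain, with defined DNA repair or cell cycle alteration. Growth was scored as inhibition against vehicle-only controls.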

Experiment [3] is described as follows: NCI Yeast Anticancer Drug Screen. Data for the sgs1 mgt1 strain (AID 161).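 Also: 0% = growth of cultures given vehicle only.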 As to conditions: S. cerevisiae sgs1 mgt1 strain, hits give high values. In short, it runs like this: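 Inhibition of yeast growth, normalised to vehicle-treated controls, is reported for a strain bearing genetic alterations in DNA damage repair.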
The nature of experiment [4]: NCI Yeast Anticancer Drug Screen. Data for the cln2 rad14 strain (AID 165).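 Also: 0% = growth equal to vehicle treated cultures.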 As to conditions: S. cerevisiae cln2 rad14 strain, hits give high values. Put shortly:
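Growth of compound-exposed yeast (cln2 rad14 genotype) measured and expressed as inhibition relative to vehicle.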

The nature of experiment [5]: NCI Yeast Anticancer Drug Screen. Data for the bub3 strain (AID 167). As to conditions: S. cerevisiae bub3 mutant strain, hits give high values. Put shortly: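 Growth of a checkpoint-deficient yeast mutant is measured after compound exposure. Values represent inhibition relative to vehicle.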
A short description of experiment [6]: NCI Yeast Anticancer Drug Screen. Data for the mlh1 rad18 strain (AID 175). As to conditions: S. cerevisiae mlh1 rad18 strain growth inhibition, hits give high values. In short, it runs like this:
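In this whole-cell yeast screen, a strain with altered DNA damage repair is challenged with compound, and its growth is measured against matched vehicle-treated controls.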

Setting [7] is: at 5.0 µM (retest, dose inferred, filed as 0.5).
The mark [8] stands for this setting: at 50.0 µM (retest, dose inferred, filed as 5.0).

SMILES strings stand for the structures. About 79,000 compounds went through this panel and 15% of them were active in at least one assay; those are over-represented in the sample as a whole. Unmarked numbers belong to inactive results. Activity calls are given as the source filed them. Rule as the data show it: active = growth inhibition above about 70%; inactive = the rest.

In the case of `C/C(=N/NC(=S)Nc1cccc(Cl)c1)c1ccccn1`, the growth inhibition is 78% (active) in experiment [1] (setting [7]); 97% (active) in experiment [1] (setting [8]); 79% (active) in experiment [1] (at 50.0 µM); 91% (active) in experiment [2] (setting [7]); 97% (active) in experiment [2] (setting [8]); 86.7% (active) in experiment [2] (at 50.0 µM). Also, the growth inhibition in experiment [3] (setting [7]) is 85% (active); in experiment [3] (setting [8]), 97% (active); in experiment [3] (at 50.0 µM) it was 87% (active); in experiment [4] (setting [7]), 81% (active); in experiment [4] (setting [8]), 96% (active); in experiment [4] (at 50.0 µM), 88.2% (active). Also, the growth inhibition in experiment [5] (setting [7]) is 82% (active); in experiment [5] (setting [8]) it was 96% (active); in experiment [5] (at 50.0 µM), 90% (active); in experiment [6] (setting [7]) it was 91% (active); in experiment [6] (setting [8]), 97% (active); in experiment [6] (at 50.0 µM), 90.1% (active).
Take `COC(=O)/C=C/c1c2ccccc2cc2ccccc12`: the growth inhibition is 11% in experiment [1] (setting [7]); 28% in experiment [1] (setting [8]); 14.8% in experiment [1] (at 50.0 µM); 13% in experiment [2] (setting [7]); 39% in experiment [2] (setting [8]); 25.2% in experiment [2] (at 50.0 µM). Also, the growth inhibition in experiment [3] (setting [7]) is 18%; in experiment [3] (setting [8]), 46%; in experiment [3] (at 50.0 µM) it was 64.3%; in experiment [4] (setting [7]), 8%; in experiment [4] (setting [8]) it was 24%; in experiment [4] (at 50.0 µM), 39.8%. In addition, the growth inhibition in experiment [5] (setting [7]) was 9%; in experiment [5] (setting [8]), 28%; in experiment [5] (at 50.0 µM), 37%; in experiment [6] (setting [7]), 6%; in experiment [6] (setting [8]), 36%; in experiment [6] (at 50.0 µM), 75.3% (active).
For `CS(=O)(=O)OCCN(CCOS(C)(=O)=O)c1ccc(C=Nc2cccc(Br)c2)c(Cl)c1`, the growth inhibition in experiment [1] (setting [7]) is 1%; in experiment [1] (setting [8]), 22%; in experiment [1] (at 50.0 µM), 41.5%; in experiment [2] (setting [7]), -3%; in experiment [2] (setting [8]), 1%; in experiment [2] (at 50.0 µM), -2.3%. The growth inhibition was -3% in experiment [3] (setting [7]); 12% in experiment [3] (setting [8]); 2.5% in experiment [3] (at 50.0 µM); -4% in experiment [4] (setting [7]); -4% in experiment [4] (setting [8]); -49.9% in experiment [4] (at 50.0 µM). Moreover, the growth inhibition in experiment [5] (setting [7]) was 0%; in experiment [5] (setting [8]) it was 1%; in experiment [5] (at 50.0 µM), 6.85%; in experiment [6] (setting [7]), 5%; in experiment [6] (setting [8]), 36%; in experiment [6] (at 50.0 µM), 68.5%.
Take `CC(C)Cn1cnc2c(SCc3ccccc3[N+](=O)[O-])nc(N)nc21`: the growth inhibition in experiment [1] (setting [7]) was 2%; in experiment [1] (setting [8]), -4%; in experiment [1] (at 50.0 µM), 90% (active); in experiment [2] (setting [7]), -4%; in experiment [2] (setting [8]), -2%; in experiment [2] (at 50.0 µM), 96% (active). The growth inhibition is 0% in experiment [3] (setting [7]); -2% in experiment [3] (setting [8]); 56% in experiment [3] (at 50.0 µM); -22% in experiment [4] (setting [7]); -3% in experiment [4] (setting [8]); 82.2% (active) in experiment [4] (at 50.0 µM). For the same compound, the growth inhibition in experiment [5] (setting [7]) is -1%; in experiment [5] (setting [8]), -4%; in experiment [5] (at 50.0 µM) it was 96.8% (active); in experiment [6] (setting [7]), 1%; in experiment [6] (setting [8]), 2%; in experiment [6] (at 50.0 µM), 84.8% (active).
`COC(=O)/C=C(\C)Nc1ccc(Cc2ccc(Cl)cc2)cc1`: the growth inhibition in experiment [1] (setting [7]) is 7%; in experiment [1] (setting [8]), 98% (active); in experiment [1] (at 50.0 µM), 98.3% (active); in experiment [2] (setting [7]) it was -3%; in experiment [2] (setting [8]) it was 99% (active); in experiment [2] (at 50.0 µM) it was 97.8% (active). Moreover, the growth inhibition in experiment [3] (setting [7]) was 7%; in experiment [3] (setting [8]), 99% (active); in experiment [3] (at 50.0 µM), 97.2% (active); in experiment [4] (setting [7]), 1%; in experiment [4] (setting [8]), 99% (active); in experiment [4] (at 50.0 µM) it was 97.5% (active). Further, the growth inhibition is -3% in experiment [5] (setting [7]); 98% (active) in experiment [5] (setting [8]); 97.5% (active) in experiment [5] (at 50.0 µM); 9% in experiment [6] (setting [7]); 99% (active) in experiment [6] (setting [8]); 98.2% (active) in experiment [6] (at 50.0 µM).
Regarding `NNc1nc(Nc2ccccc2)nc(Nc2ccccc2)n1`, the growth inhibition in experiment [1] (setting [7]) is -8%; in experiment [1] (setting [8]), 93% (active); in experiment [1] (at 50.0 µM), 51.9%; in experiment [2] (setting [7]), -5%; in experiment [2] (setting [8]), 10%; in experiment [2] (at 50.0 µM), 42%. In addition, the growth inhibition was -9% in experiment [3] (setting [7]); 56% in experiment [3] (setting [8]); 45.5% in experiment [3] (at 50.0 µM); -9% in experiment [4] (setting [7]); 52% in experiment [4] (setting [8]); 37.5% in experiment [4] (at 50.0 µM). Besides, the growth inhibition is -4% in experiment [5] (setting [7]); 44% in experiment [5] (setting [8]); 48.5% in experiment [5] (at 50.0 µM); -2% in experiment [6] (setting [7]); 51% in experiment [6] (setting [8]); 41.6% in experiment [6] (at 50.0 µM).
Consider `OC(Cc1ccccc1)(Cc1ccccc1)c1ccccc1`, for which the growth inhibition was 20% in experiment [1] (setting [7]); 98% (active) in experiment [1] (setting [8]); 88.5% (active) in experiment [1] (at 50.0 µM); 13% in experiment [2] (setting [7]); 99% (active) in experiment [2] (setting [8]); 78.2% (active) in experiment [2] (at 50.0 µM). Moreover, the growth inhibition in experiment [3] (setting [7]) is -3%; in experiment [3] (setting [8]), 99% (active); in experiment [3] (at 50.0 µM), 78% (active); in experiment [4] (setting [7]), 3%; in experiment [4] (setting [8]), 98% (active); in experiment [4] (at 50.0 µM), 93.9% (active). In addition, the growth inhibition in experiment [5] (setting [7]) is -14%; in experiment [5] (setting [8]), 97% (active); in experiment [5] (at 50.0 µM), 88.3% (active); in experiment [6] (setting [7]) it was -6%; in experiment [6] (setting [8]), 99% (active); in experiment [6] (at 50.0 µM), 96% (active).
In the case of `CC1=C(C)C(N2CCOCC2)CS(=O)(=O)O1` (configuration not stated), the growth inhibition is 4% in experiment [1] (setting [7]); 0% in experiment [1] (setting [8]); 6.15% in experiment [1] (at 50.0 µM); 1% in experiment [2] (setting [7]); -3% in experiment [2] (setting [8]); -14.4% in experiment [2] (at 50.0 µM). Further, the growth inhibition in experiment [3] (setting [7]) was 5%; in experiment [3] (setting [8]), 0%; in experiment [3] (at 50.0 µM), -2.3%; in experiment [4] (setting [7]) it was 3%; in experiment [4] (setting [8]), -1%; in experiment [4] (at 50.0 µM), 16.4%. For the same compound, the growth inhibition in experiment [5] (setting [7]) was -2%; in experiment [5] (setting [8]), -1%; in experiment [5] (at 50.0 µM), 1.35%; in experiment [6] (setting [7]) it was 19%; in experiment [6] (setting [8]) it was 17%; in experiment [6] (at 50.0 µM), -3.95%.
For `O=C(c1ccccc1)c1ccc2c(c1Cl)C(=O)c1ccccc1C2=O`, the growth inhibition in experiment [1] (setting [7]) is -6%; in experiment [1] (setting [8]) it was -1%; in experiment [1] (at 50.0 µM), 43%; in experiment [2] (setting [7]), -3%; in experiment [2] (setting [8]), -7%; in experiment [2] (at 50.0 µM) it was 43.8%. In addition, the growth inhibition in experiment [3] (setting [7]) was 0%; in experiment [3] (setting [8]), 0%; in experiment [3] (at 50.0 µM) it was 63.8%; in experiment [4] (setting [7]), 14%; in experiment [4] (setting [8]), -16%; in experiment [4] (at 50.0 µM), 4%. In addition, the growth inhibition in experiment [5] (setting [7]) was -8%; in experiment [5] (setting [8]), -11%; in experiment [5] (at 50.0 µM), 80.5% (active); in experiment [6] (setting [7]), 1%; in experiment [6] (setting [8]), 0%; in experiment [6] (at 50.0 µM), 65.2%.
